# Measurements reported in PubChem BioAssay (NCATS).
# Inconclusive results are not listed. A call without a number means that no potency is given here. Unmarked numbers belong to inactive results. Calls of active or inactive are those of the source. Calls come from the whole dose curve; as a rule, active = well fitted cell-killing curve with a large enough effect; inconclusive = small, poorly fitted or top-dose-only effect, or effect the other way; inactive = no such curve, though single readings can be large or run the other way.
# Legend:
# [1] = Viability qHTS for spleen associated tyrosine kinase inhibitor (SYKi) naive MV4-11 cells (AID 1963823); note: nearly all actives have a fitted effect of over 40% in size
# Procedure, shortened: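 SYKi-naive MV4-11 AML cells, 500 per well, were exposed to library compounds for 72 hr at 37 C, 5% CO2. Viability was then read by CellTiter-Glo luminescence after 10 min at room temperature.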
# [2] = Viability qHTS for spleen associated tyrosine kinase inhibitor (SYKi) drug resistant MV4-11 cells (AID 1963824); note: nearly all actives have a fitted effect of over 35% in size
# Procedure, shortened: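 SYK inhibitor-resistant MV4-11 AML cells, 500 per well, added to predispensed compounds and incubated 72 hr at 37 C, 5% CO2. Viability measured by CellTiter-Glo luminescence after 10 min at room temperature.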
# Potency is the fitted concentration of half-maximal effect.
Structure (SMILES),Potency [1],Potency [2],viability (% of control) [1],"viability, % of control [2]"
CC(=O)NC(Cc1ccccc1)C(=O)NC(C(=O)O)C(C)C (stereo unspecified),inactive,inactive,,
COc1ccc2cc(-c3cc(-c4cc(Cl)cc(Cl)c4)nn3C(C)c3ccc(C(=O)NCCC(=O)O)cc3)ccc2c1 (stereo unspecified),23.1 µM (active),25.9 µM (active),,
CSc1ccc2c(c1)C(N1CCN(C)CC1)Cc1ccccc1S2 (stereo unspecified),11.9 µM (active),26.6 µM (active),,
C=CC(C)(CC/C=C(\C)C(=O)OC)OC1OC(COC(=O)CC(C)(O)CC(=O)O)C(OC2OC(CO)C(O)C(O)C2O)C(O)C1O (stereo unspecified),inactive,inactive,,
C[C@@H]1O[C@@H](O[C@H]2[C@H](O[C@H]3[C@H](O[C@H]4CC[C@@]5(CO)C(CC[C@]6(C)C5CC=C5C7CC(C)(C)C[C@@H](O)[C@]7(C)CC[C@]56C)C4(C)C)O[C@H](C(=O)O)[C@@H](O)[C@@H]3O)OC[C@@H](O)[C@@H]2O)[C@H](O)[C@H](O)[C@H]1O (stereo partly specified),,,63.5% [at 9.25 µM],70% [at 9.25 µM]
CC1=C2C(=O)C=C(CO[C@@H]3O[C@H](CO)[C@@H](O)[C@H](O)[C@H]3O)[C@@H]2[C@H]2OC(=O)[C@H](C)[C@@H]2CC1,inactive,inactive,,
C[C@@H]1C(=O)O[C@H]2[C@H](O)C34[C@H]5C[C@@H](C(C)(C)C)C36[C@@H](OC(=O)[C@@H]6O)O[C@@]4(C(=O)O5)[C@@]12O (stereo partly specified),inactive,inactive,,
O=C(/C=C/c1ccc(O)cc1)O[C@H]1[C@@H]2C=CO[C@@H](O[C@@H]3O[C@H](CO)[C@@H](O)[C@H](O)[C@H]3O)[C@@H]2[C@@]2(CO)O[C@@H]12,inactive,inactive,,
